SARS 3CLpro inh = SARS-CoV 3CLpro protease inhibition. P0C6X7. recombinant SARS-CoV 3CLpro, quenched FRET peptide cleavage. inhibition, % at 6 µM. hit rate 0.14% among 290,000. AID 1706; in the data active means inhibition above about 12%
PriA SSB inh = K. pneumoniae PriA-SSBct interaction inhibition; AlphaScreen SSBct-PriA binding, biotinylated peptide; inhibition, % at 33 µM; hit rate 0.6% among 430,000; AID 1272365; in the data active means inhibition mostly above about 37%, no sharp cut-off; inactive means mostly below about 20%
PrP UTR inh = inhibition of PrP 5' UTR reporter expression; hit rate 0.35% among 340,000; inhibition, % (no concentration beside the values); cell-based PrP 5' UTR mRNA reporter, plate reader; in the data active means inhibition above about 52%
PrPC surface inh = cell surface PrPC inhibition, primary TR-FRET screen; P04156; inhibition, % at 13.8 µM; TR-FRET read-out; AID 720596; hit rate 0.43% among 370,000; in the data active means inhibition above about 24%
PfHsp40 yeast = restores yeast growth despite PfHsp40 toxicity | S. cerevisiae expressing PfHsp40, growth rescue, ATP luminescence | growth rescue, % at 12.5 µM | hit rate 0.68% among 340,000 | AID 504582; in the data active means growth rescue above about 28%, passing the limit was not always enough; inconclusive means no clear call, values can overlap the other calls;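 further: yeast W303a lacking pdr1 and pdr3 grown in galactose medium; growth measured after three days at 30 °C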
BH1578 lux ind = induces V. cholerae light production without autoinducers. activation, % at 18.7 µM. V. cholerae BH1578 lux reporter, luminescence, 6 h. AID 588436. hit rate 0.16% among 350,000; in the data active means activation mostly above about 9.7%, no sharp cut-off; inconclusive means no clear call, values can overlap the other calls; inactive means mostly below about 3.7%
Hits are given with their value. This is a sample that favours compounds with a hit; in the whole collection about 1.6% have one here.

For C[C@](O)(CNS(C)(=O)=O)c1cc2ccccc2s1 the results were PriA SSB inh inactive.
`Cc1cc(OC2CCN(C(=O)C3(c4ccccc4)CCOCC3)CC2)cc(=O)o1` gave PriA SSB inh 23.0.
`O=S(=O)(NCCNc1cc(-n2cccc2)ncn1)c1cccs1` gave PriA SSB inh inactive.
Screening CCNC(=S)NCc1ccc2[nH]c(C)cc2c1 returned SARS 3CLpro inh inactive, PriA SSB inh 63.0, PrP UTR inh inactive, PrPC surface inh inactive, PfHsp40 yeast inactive and BH1578 lux ind inactive.
`O=C(c1ccoc1)N1CC[C@H](c2ccc3c(c2)OCO3)C1` gave PriA SSB inh inactive.
`COC(=O)C1=C(C)N(Cc2ccccc2)C(=NCCc2c[nH]c3ccccc23)N[C@H]1c1ccccc1` gave PriA SSB inh 47.0, PrP UTR inh inactive, PfHsp40 yeast inactive and BH1578 lux ind inactive.
`CCOC(=O)c1c(NC(=O)/C=C/C(=O)O)sc(C)c1-c1ccc(C(C)(C)C)cc1` gave SARS 3CLpro inh inactive, PriA SSB inh inactive, PrP UTR inh inactive, PrPC surface inh inactive, PfHsp40 yeast inactive and BH1578 lux ind inactive.
Cc1ccc(NC(=O)CN2CCC(C(=O)Nc3ccc(F)c(F)c3)CC2)cc1 was read as PriA SSB inh inactive.
COc1ccc(CC(=O)NCC2(O)CCc3ccccc3C2)cc1OC (configuration not stated) was read as PriA SSB inh inactive.
For Cc1cc(OC(=O)c2ccccc2[N+](=O)[O-])c([N+](=O)[O-])c(=O)[nH]1 the results were SARS 3CLpro inh inactive, PriA SSB inh 99, PrP UTR inh inactive, PrPC surface inh inactive, PfHsp40 yeast inactive and BH1578 lux ind inactive.
Screening C/C(=N\NS(C)(=O)=O)c1ccccc1 returned SARS 3CLpro inh inactive, PrP UTR inh inactive, PrPC surface inh inactive, PfHsp40 yeast inconclusive and BH1578 lux ind 17.
`CCOC(=O)c1c(NC(=O)c2cc(-c3ccc(OCC)cc3)on2)sc2c1CCCC2` gave PriA SSB inh inactive.
Screening O=C(CCC(=O)N1N=C(c2ccc(Br)cc2)CC1c1ccc(Br)cc1)Nc1ccc(Cl)cc1Cl (configuration not stated) returned PriA SSB inh inactive.
For c1ccc(C2=Nc3c(ccc4ccccc34)C(c3ccncc3)=NN2)cc1 the results were SARS 3CLpro inh inactive, PriA SSB inh 46.9, PrP UTR inh inactive, PrPC surface inh inactive, PfHsp40 yeast inactive and BH1578 lux ind inactive.
`CCC(C(=O)NCc1ccc(-c2nccs2)cc1)c1ccccc1` (configuration not stated) gave PriA SSB inh inactive.
`O=C1OC(c2ccccc2)=NC12CC2c1ccc(Cl)cc1` (configuration not stated) gave SARS 3CLpro inh inactive, PriA SSB inh inactive, PrP UTR inh inactive, PrPC surface inh inactive, PfHsp40 yeast 255.5 and BH1578 lux ind inactive.
Screening CCCS(=O)(=O)N1CC(S(=O)(=O)c2ccc(Cl)cc2)C1 returned PriA SSB inh inactive.
`Cc1ccc(C(=O)Nc2nc(-c3ccccn3)cs2)cc1` gave PriA SSB inh 78.
`O=C(NCc1ccccn1)C1CCCN(S(=O)(=O)c2ccccc2)C1` (configuration not stated) gave SARS 3CLpro inh inactive, PriA SSB inh inactive, PrP UTR inh inactive, PrPC surface inh inactive, PfHsp40 yeast inactive and BH1578 lux ind inactive.
Cc1cc(Cl)ccc1C(=O)C1CCCN(C(=O)c2cncs2)C1 (configuration not stated) was read as SARS 3CLpro inh inactive, PriA SSB inh inactive, PrP UTR inh inactive, PrPC surface inh inactive, PfHsp40 yeast 376.6 and BH1578 lux ind inactive.
`COc1ccc(Cl)cc1C(=O)CSc1nnnn1C1CCCCC1` gave SARS 3CLpro inh inactive, PriA SSB inh inactive, PrP UTR inh inactive, PrPC surface inh inactive, PfHsp40 yeast inactive and BH1578 lux ind inactive.
`CC(=NNC(=O)c1ccc(O)cc1)c1cccc(NC(=O)c2ccc(Cl)cc2)c1` gave PriA SSB inh inactive.
`Cc1cc(OC(=O)c2ccccc2I)c([N+](=O)[O-])c(=O)[nH]1` gave PriA SSB inh inactive.
`O=C(Cn1cnc2ccccc2c1=O)NCc1cccnc1-c1cccs1` gave PriA SSB inh inactive.
Cc1ccnc(NC(c2ccccc2)c2ccc3cccnc3c2O)c1 (configuration not stated) was read as PriA SSB inh inactive, PrP UTR inh inactive, PrPC surface inh inactive, PfHsp40 yeast 153.7 and BH1578 lux ind inactive.
`O=C(C1=C[C@H](c2ccc3c(c2)OCO3)C[C@H](OCc2ccc(CO)cc2)O1)N1CCCCCCC1` gave SARS 3CLpro inh inactive, PriA SSB inh 41, PrP UTR inh inactive, PrPC surface inh inactive, PfHsp40 yeast inactive and BH1578 lux ind inactive.
`O=S(=O)(c1ccccc1)N1CCC(c2ccccn2)C1` (configuration not stated) gave PriA SSB inh 40.
`O=C(c1ccccc1)c1ccc(OCC(O)CNc2ccc(F)cc2)cc1` (configuration not stated) gave PriA SSB inh 57.0.
For Cc1ccc(/C=C2/C(=O)c3ccc(C(=O)O)cc3C2=O)o1 the results were SARS 3CLpro inh inactive, PriA SSB inh inactive, PrP UTR inh inactive, PrPC surface inh inactive, PfHsp40 yeast 45.2 and BH1578 lux ind inactive.
For O=C(Nc1nc(-c2ccccn2)cs1)C1(n2cnnn2)CCCCC1 the results were PriA SSB inh 158.5.
Cc1nc(SCc2cccc(Cl)c2)[nH]c(=O)c1CC(N)=O was read as PriA SSB inh inactive.
Screening CCn1ccc(C(=O)Nc2nc(-c3ccccn3)cs2)n1 returned PriA SSB inh 95.
CCOC(=O)c1ccc2nc(Nc3nc4c(OC)cccc4s3)sc2c1 was read as PriA SSB inh inactive.
Cc1[nH]c(=O)n(C)c(=O)c1CCC(=O)Nc1cccc(F)c1 was read as PriA SSB inh inactive.
COC(=O)C1=C(c2ccc(S(C)(=O)=O)cc2)C[C@@H]2CC[C@H]1N2C(=O)N1CCCC1 was read as PriA SSB inh inactive, PrP UTR inh inactive, PrPC surface inh inactive, PfHsp40 yeast inactive and BH1578 lux ind inactive.
O=[N+]([O-])c1cc2c(cc1C=Nn1c(-c3ccccn3)n[nH]c1=S)OCO2 was read as PriA SSB inh 98.8.
`COc1ccc(CC(=O)Nc2ccc(SC)nn2)cc1OC` gave PriA SSB inh inactive.

Screening results from PubChem BioAssay.
